tim23-1 inh = tim23-1 yeast growth inhibition. inhibition, % at 20 µM. S. cerevisiae tim23-1 growth, BacTiter-Glo luminescence, 24 h. 1.3% of 330,000 active. AID 463212;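 active = growth inhibition of the mutant yeast at or above 50%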;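 also: temperature-sensitive mutant grown at 25 °C; plate controls were DMSO-treated mutant yeast for no effect and medium wells lacking yeast for full effect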
SKKanGAS inh = SKKanGAS growth inhibition; S. pyogenes SKKanGAS, kanamycin growth, BacTiter-Glo, 6 h; AID 1662; 1.3% of 300,000 active; inhibition, % at 7.5 µM;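 active = mean replicate score, as percent of positive control median, at least 50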;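 also: strain carries kanamycin resistance gene driven by streptokinase promoter and grows in 40 µg/ml kanamycin; loss of luminescence reflects streptokinase promoter inhibition or plain growth inhibition; 0% = median of DMSO wells and 100% = positive control at its reference dose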
NALP3 yeast inh = NALP3 inhibition in yeast; inhibition, % at 10 µM; AID 2825; 0.39% of 330,000 active; Yeast reconstituted NLRP3/ASC/caspase-1, beta-gal luminescence, 24 h;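 active = inhibition of 50% or more; inactive = inhibition below 50%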;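 also: plate controls were induced DMSO wells for no effect and uninduced yeast grown without galactose for full effect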
tim10-1 inh = growth inhibitors of tim10-1 mutant yeast. AID 463190. 2.2% of 330,000 active. inhibition, % at 20 µM. S. cerevisiae tim10-1 ts strain growth, BacTiter-Glo, 24 h;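 active = inhibition of at least 40%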;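 also: mutant grown at 25 °C; 0% = DMSO wells with yeast and 100% = wells holding no yeast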
PfHsp90 set2 = growth inhibition of yeast expressing Plasmodium Hsp90; S. cerevisiae expressing PfHsp90, BacTiter-Glo ATP, 48 h; yeast lacking PDR1 and PDR3 efflux regulators; inhibition, % at 9.4 µM; 0.32% of 310,000 active;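 active = every replicate shows inhibition above about 80%, whatever the replicate mean, limit read from the data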;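 also: 0% = DMSO neutral controls and 100% = 20 µM radicicol positive controls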
TIM10 inh = growth inhibitors of TIM10 yeast strain; 1.4% of 330,000 active; inhibition, % at 10 µM; S. cerevisiae TIM10 strain growth, BacTiter-Glo luminescence, 24 h;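 active = inhibition of 40% or more at the single tested concentration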;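 also: wild-type TIM10 isogenic control strain grown at permissive 25 °C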
Numbers without * were called inactive; x = not tested or not shown. This is a sample that favours compounds with a hit; in the whole collection about 4.6% have one here.

SMILES | tim23-1 inh | SKKanGAS inh | NALP3 yeast inh | tim10-1 inh | PfHsp90 set2 | TIM10 inh
COc1cc(C2C(C#N)=C(N)N(N(C)C)C3=C2C(=O)CCC3)ccc1O (configuration not stated) | x | 1 | x | x | 0 | x
S=c1[nH]nc(-c2cc(-c3ccccc3)n[nH]2)n1/N=C/c1ccc(Br)s1 | 19 | 60* | 31 | 20 | -16 | 32
COc1ccc2cc(CO)c3cc(OC)c(OC)cc3c2c1 | 41 | x | 34 | -3 | 0 | 8
Cc1ccccc1-n1nc(-c2cccnc2)cc1C(=O)NN | 1 | -7 | 3 | -1 | -13 | 8
Cc1ccc(O)c(C(=O)CC(=O)c2ccccc2Cl)c1 | 38 | 81* | 25 | 23 | -50 | 14
Cc1cc(C)cc(-n2c(C)cc(/C=C3\C(=N)N4N=C(CC(C)C)SC4=NC3=O)c2C)c1 | 3 | 69* | 25 | -6 | -16 | 0
COc1ccc(C2=NN3C(=O)c4c(ccc(OC)c4OC)C3C2)cc1 (configuration not stated) | 41 | -1 | 23 | 13 | 10 | 37
COc1ccc(NC(=O)COC(=O)c2c3c(nc4ccccc24)CCCC3)cc1Cl | 10 | 61* | 8 | 20 | -10 | 30
Cc1ccc(CNC(=S)Nc2ccc(NS(=O)(=O)c3ccc(C)cc3)cc2)cc1 | 3 | 56* | 21 | 3 | -1 | 5
CCCCn1cnc2c(c(-c3ccccc3)c(-c3ccccc3)n2Cc2ccco2)c1=N | 46 | 1 | 20 | -2 | x | -6
N/C(=N\OC(=O)c1ccccc1Cl)c1ccncc1 | 8 | -3 | 9 | 21 | x | 14
COc1ccc(OC)c(S(=O)(=O)Nc2c(NC3CCCCC3)c3ccccc3oc2=O)c1 | 32 | -2 | 10 | 31 | -7 | 16
Cc1ccc2nc(N3C(=O)C(O)=C(C(=O)c4ccco4)C3c3cccs3)sc2c1 (configuration not stated) | 30 | 52* | 23 | 5 | x | 10
COC1(OC)C=CC(=O)C=C1NC(=O)c1ccccc1OC(C)=O | 17 | 5 | 6 | 23 | -12 | 13
COc1cc(/C=C/C(=O)OCC(=O)c2c(N)n(C)c(=O)n(C)c2=O)ccc1O | -4 | 58* | 10 | 19 | 4 | 0
COc1ccccc1-c1nnc(NC(=O)c2ccc(S(=O)(=O)N(C)C)cc2)o1 | 0 | 31 | 3 | 13 | -6 | 5
CC(/C=C/C=C/c1ccccc1)=N/NC(=O)c1ccc2c(c1)OCCO2 | 6 | 61* | 1 | 1 | -11 | 7
CCn1c(=O)c(C(=O)NNC(=O)c2ccccc2F)c(O)c2ccccc21 | 2 | 90* | 0 | -9 | 5 | 13
CC1(C)COCN1S(=O)(=O)c1ccc(C(=O)Nc2nnc(-c3ccc(Cl)s3)o2)cc1 | 28 | 101* | -5 | 34 | x | 17
CCOC(=O)c1cnc(-n2nc(C)cc2C)nc1NNc1nc(-c2ccccc2)cc(-c2ccccc2)n1 | 20 | 105* | 4 | 20 | -6 | 11
CC(/C=C/c1ccccc1)=N/NC(=O)c1cccc(Br)c1 | -3 | 87* | -4 | 17 | -13 | 20
COc1ccc(Cl)cc1NCCC(O)c1ccc(F)cc1 (configuration not stated) | 18 | 2 | 7 | 15 | -15 | 6
CCC(=O)Nc1nc2ccc(NC(C)=O)cc2s1 | 11 | -5 | 7 | 15 | 10 | 15
Cc1cc2c(c(C)c1Cl)C(c1ccc3c(c1)OCO3)CC(=O)O2 (configuration not stated) | 45 | x | x | 22 | -43 | -7
Cc1c(C(=O)Nc2ccc3c(c2)OCCO3)sc2nc(-c3ccccc3)cn12 | 19 | 70* | 22 | -39 | 12 | -19
SMILES | tim23-1 inh | SKKanGAS inh | NALP3 yeast inh | tim10-1 inh | PfHsp90 set2 | TIM10 inh
CC(C)(C)c1ccc(C(=O)N2CCN(C(=O)c3ccco3)CC2)cc1 | 17 | 50* | 24 | 13 | -2 | 18
CC(C)(C)c1ccc(CN(Cc2ccco2)Cc2nnnn2C2CCCC2)cc1 | 11 | 51* | 15 | 18 | 4 | 22
COc1ccc2c(c1)CCc1c(C(=O)N3CCOCC3)noc1-2 | 7 | -5 | 10 | 8 | 2 | -10
O=c1c(Cl)c(N2CCN(c3ccccc3)CC2)cnn1C12CC3CC(CC(C3)C1)C2 | 39 | 3 | 5 | 34 | 10 | 16
O=[N+]([O-])c1ccc(O)c(/C=N/Nc2ccc(Cl)nn2)c1 | -30 | 102* | 30 | 20 | 13 | -20
Cc1noc(C)c1S(=O)(=O)Nc1ccccc1Oc1ccccc1 | 39 | 6 | -11 | 36 | 0 | 37
CCOc1ccc2nc(SCC(=O)NNC(=O)c3ccco3)c(C)cc2c1 | -2 | -3 | 1 | 10 | 8 | 9
Cc1ccsc1C(=O)OC(C)C(=O)Nc1ccc(Cl)cn1 (configuration not stated) | 28 | x | 33 | -14 | x | -20
CC(/C=N/NC(=O)Cn1cnc2c1c(=O)n(C)c(=O)n2C)=C\c1ccccc1 | 12 | 1 | 9 | 8 | -7 | 2
CC(=O)OCC1=C(C(=O)O)N2C(=O)[C@@H](NC(=O)Cc3ccccc3)[C@H]2SC1 | x | x | x | x | -2 | x
COc1cccc(C(=O)Oc2ccc(/C=N/Nc3ccc(C(=O)O)cc3)cc2OC)c1 | 29 | 55* | 1 | 0 | 0 | 9
N/C(=N\OC(=O)CCCOc1ccccc1)c1ccncc1 | 13 | 6 | 6 | 11 | 15 | -3
COC(=O)CC1C(=O)NCCN1C(=S)Nc1ccccc1Cl (configuration not stated) | -8 | 7 | 4 | -2 | 15 | -13
O=C(Nc1cc([N+](=O)[O-])ccc1N1CCCC1)c1cccs1 | -8 | 6 | 27 | -8 | 5 | 4
CCc1ccccc1NC(=O)c1cccc(Oc2ccc([N+](=O)[O-])cc2Cl)c1 | -60 | 12 | 26 | 7 | 92* | -16
CCCC1CC(C(=O)NC(C(C)Cl)C2OC(SC)C(O)C(O)C2O)N(C)C1 (configuration not stated) | 3 | 106* | 18 | -6 | 7 | -9
COc1cccc(N=Nc2c(N)[nH]n3c(=O)cc(-c4ccccc4)nc23)c1 | 11 | 110* | 17 | 13 | -4 | 9
COc1ccc(Cl)cc1C(=O)NNC(=S)NC(=O)c1ccc(F)c(F)c1 | 9 | 99* | 37 | -2 | 10 | 18
O=C(NC(=S)N1CCOCC1)c1ccc([N+](=O)[O-])cc1 | -1 | 0 | 10 | 15 | 1 | 0
O=[N+]([O-])c1ccc(COc2ccc(-c3[nH]ncc3-c3ccc(Cl)cc3)c(O)c2)cc1 | -11 | 95* | -7 | 8 | 4 | -1
O=C(NNc1c2ccccc2nc2ccccc12)c1ccccc1O | -2 | 43 | 23 | 8 | 13 | 22
N#Cc1c(-c2c(Cl)cccc2Cl)noc1/C=C/Nc1ccc(C(=O)O)cc1 | 12 | 59* | -9 | 16 | 11 | 11
Cc1ccc(Cl)cc1NC(=O)Cn1cc2c(n1)CCCC2 | 12 | 5 | 29 | 21 | -5 | 7

Assay outcomes (PubChem BioAssay)
